Values joined by “and” are separate entries in the source; they are usually repeats but may differ in a detail not shown here. Identical values can stand only once. Inconclusive results are not listed. A call without a number means that no potency is given here. A structure can be active in one record and inactive in another. Active and inactive are the calls of the source. Unless noted, calls follow the shape of the dose curve; as a rule, active = well fitted curve in the direction sought with a large enough effect in the repeat runs; inconclusive = weak or mixed curves; inactive = no such curve, though single readings can be large; an effect the other way counts as inactive or inconclusive.
Columns and labels:
[1] = qHTS assay to identify small molecule agonists of the peroxisome proliferator-activated receptor delta (PPARd) signaling pathway - cell viability counter screen (AID 743211); also: nearly all actives have a fitted effect of over 55% in size
Method in brief: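 Multiplexed format: after the 2 h room-temperature LiveBLAzer B/G FRET step, CellTiter-Glo was added to the same wells. Luminescence after 30 min gave cell viability; compound exposure was 17 h at 37C.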

[2] = molecular target: Peroxisome proliferator-activated receptor delta (Homo sapiens) (UniProt Q03181); experiment: qHTS assay to identify small molecule agonists of the peroxisome proliferator-activated receptor delta (PPARd) signaling pathway (AID 743212; calls by dose curve)
Peroxisome proliferator-activated receptor delta (Homo sapiens), sequence (Q03181 whole entry, looked up): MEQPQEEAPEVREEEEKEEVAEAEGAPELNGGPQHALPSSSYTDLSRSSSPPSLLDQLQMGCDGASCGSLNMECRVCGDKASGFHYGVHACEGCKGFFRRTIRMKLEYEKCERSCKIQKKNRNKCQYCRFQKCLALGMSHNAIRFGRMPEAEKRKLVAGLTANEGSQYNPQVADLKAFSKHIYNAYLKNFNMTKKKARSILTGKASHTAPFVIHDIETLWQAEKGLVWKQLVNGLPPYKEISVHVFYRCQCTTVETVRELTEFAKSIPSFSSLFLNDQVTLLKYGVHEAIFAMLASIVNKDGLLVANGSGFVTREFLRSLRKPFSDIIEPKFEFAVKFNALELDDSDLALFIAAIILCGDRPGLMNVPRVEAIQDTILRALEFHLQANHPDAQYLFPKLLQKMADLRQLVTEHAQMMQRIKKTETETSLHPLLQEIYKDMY
Method in brief: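 Cells expressing a UAS-driven beta-lactamase reporter (PPARd-bla HEK293H) were given test compounds after a 5 h settle and kept at 37 C. Reporter activity was then measured as FRET fluorescence using LiveBLAzer B/G substrate.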

[3] = qHTS assay to identify small molecule antagonists of the peroxisome proliferator-activated receptor delta (PPARd) signaling pathway - cell viability counter screen (AID 743213); also: nearly all actives have a fitted effect of over 50% in size
Method in brief: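 PPARd-bla HEK293H cells (3000/well) got compound plus 300 nM L165041 agonist for 17 h at 37 C. Viability in the same wells came from CellTiter-Glo luminescence after 30 min at room temperature.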

[4] = molecular target: Bile acid receptor (Homo sapiens) (UniProt Q96RI1); experiment: qHTS assay to identify small molecule antagonists of the farnesoid-X-receptor (FXR) signaling pathway (AID 743217; active = well fitted inhibition curve with a large enough effect in the signal ratio in the repeat runs, not every such curve was filed as active; the % refers to the signal ratio; also: potency is read from the fitted curve at half-maximal effect)
Bile acid receptor (Homo sapiens), sequence (Q96RI1 whole entry, looked up): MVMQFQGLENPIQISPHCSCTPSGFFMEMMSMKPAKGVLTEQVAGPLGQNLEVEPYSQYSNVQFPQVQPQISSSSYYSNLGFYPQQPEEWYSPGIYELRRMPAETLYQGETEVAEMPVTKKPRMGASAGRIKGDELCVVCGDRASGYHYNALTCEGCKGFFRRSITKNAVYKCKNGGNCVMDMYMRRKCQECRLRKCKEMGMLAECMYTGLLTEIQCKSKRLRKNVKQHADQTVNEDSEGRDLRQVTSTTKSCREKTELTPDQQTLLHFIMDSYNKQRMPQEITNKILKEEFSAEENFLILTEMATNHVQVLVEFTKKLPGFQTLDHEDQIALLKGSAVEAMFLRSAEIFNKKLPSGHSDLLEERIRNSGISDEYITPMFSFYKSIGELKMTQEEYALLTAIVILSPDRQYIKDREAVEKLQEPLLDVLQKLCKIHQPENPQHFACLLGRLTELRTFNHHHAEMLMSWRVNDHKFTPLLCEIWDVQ
Method in brief: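 Test compounds are pin-transferred onto FXR-bla HEK 293T cells, then chenodeoxycholic acid is added at 50 uM final. After 16 h at 37 °C, LiveBLAzer B/G substrate is applied for 2 h at room temperature and fluorescence read.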

[5] = qHTS assay to identify small molecule agonists of the farnesoid-X-receptor (FXR) signaling pathway - cell viability counter screen (AID 743218); also: nearly all actives have a fitted effect of over 45% in size
Method in brief: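 Quantitative HTS counter screen measuring ATP-based viability via CellTiter-Glo luminescence in HEK 293T cells carrying a UAS-driven beta-lactamase reporter, after 16 h compound exposure at 37 C.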

[6] = molecular target: Bile acid receptor (Homo sapiens) (UniProt Q96RI1); experiment: qHTS assay to identify small molecule agonists of the farnesoid-X-receptor (FXR) signaling pathway (AID 743220; active = well fitted activation curve with a large enough effect in the signal ratio in the repeat runs, not every such curve was filed as active; the % refers to the signal ratio)
Method in brief: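 FXR-UAS-bla HEK 293T cells carrying a UAS-driven beta-lactamase reporter were plated for 5 h at 37C/5% CO2, then exposed to DMSO-dissolved Tox21 10K compounds for 16 h at 37C. A LiveBLAzer B/G FRET substrate was loaded for 2 h at room temperature before fluorescence reading.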

[7] = qHTS assay to identify small molecule antagonists of the farnesoid-X-receptor (FXR) signaling pathway - cell viability counter screen (AID 743221; active = well fitted cell-killing curve with a large enough effect in the repeat runs, not every such curve was filed as active; also: nearly all actives have a fitted effect of over 50% in size)
Method in brief: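 CellTiter-Glo, 30 min RT, luminescence; same wells as the LiveBLAzer FRET read. Cells: FXR-UAS-bla HEK 293T. Treatment: compound with chenodeoxycholic acid 50 uM final, 16 h at 37 C.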

[8] = molecular target: Vitamin D3 receptor (Homo sapiens) (UniProt P11473); experiment: qHTS assay to identify small molecule agonists of the vitamin D receptor (VDR) signaling pathway (AID 743222; calls by dose curve)
Vitamin D3 receptor (Homo sapiens), sequence (P11473 whole entry, looked up): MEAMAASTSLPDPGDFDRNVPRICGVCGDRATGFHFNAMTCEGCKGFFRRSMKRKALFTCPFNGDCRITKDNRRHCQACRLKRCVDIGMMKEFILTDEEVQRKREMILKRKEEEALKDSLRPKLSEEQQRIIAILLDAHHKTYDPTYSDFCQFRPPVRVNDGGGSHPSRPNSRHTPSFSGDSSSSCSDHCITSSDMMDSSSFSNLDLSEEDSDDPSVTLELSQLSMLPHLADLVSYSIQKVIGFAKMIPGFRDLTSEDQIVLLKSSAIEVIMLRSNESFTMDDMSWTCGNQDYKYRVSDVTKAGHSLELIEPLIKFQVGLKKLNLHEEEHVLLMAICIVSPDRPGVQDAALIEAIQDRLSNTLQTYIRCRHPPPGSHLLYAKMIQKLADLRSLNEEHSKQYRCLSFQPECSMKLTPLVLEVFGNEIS
Method in brief: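 Tox21 cell reporter format: VDR-bla line, 16 h compound exposure in 5% CO2 at 37C, then fluorescence intensity after 2 h with LiveBLAzer B/G FRET substrate.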

[9] = molecular target: Vitamin D3 receptor (Homo sapiens) (UniProt P11473); experiment: qHTS assay to identify small molecule antagonists of the vitamin D receptor (VDR) signaling pathway (AID 743223; active = well fitted inhibition curve with a large enough effect in the signal ratio in the repeat runs, not every such curve was filed as active; the % refers to the signal ratio)
Method in brief: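 After VDR-bla cells are plated and left 4 h at 37C, DMSO-dissolved compounds and 3 nM (final) calcitriol agonist are added. Incubation continues 16 h at 37C; FRET beta-lactamase substrate then develops 2 h at room temperature.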

[10] = qHTS assay to identify small molecule agonists of the vitamin D receptor (VDR) signaling pathway - cell viability counter screen (AID 743224); also: nearly all actives have a fitted effect of over 50% in size; also: potency is read from the fitted curve at half-maximal effect
Method in brief: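 CellTiter-Glo viability readout on VDR-bla cells, measured after 16 h of compound treatment at 37C in the same wells.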

[11] = qHTS assay to identify small molecule antagonists of the vitamin D receptor (VDR) signaling pathway - cell viability counter screen (AID 743225); also: nearly all actives have a fitted effect of over 50% in size
Method in brief: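 Cytotoxicity toward the VDR-bla HEK 293T line was scored by ATP-based CellTiter-Glo luminescence, read in the wells already used for the beta-lactamase readout after 16 h compound treatment under 3 nM 1-alpha,25-dihydroxyvitamin D3 stimulation.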

[12] = qHTS assay to identify small molecule agonists of the NFkB signaling pathway (AID 1159509; active = well fitted curve in the direction sought with a large enough effect in the signal ratio in the repeat runs, not every such curve was filed as active; the % refers to the signal ratio; also: series mostly up to about 61 µM)
Method in brief: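 Agonist activity was read as beta-lactamase-driven FRET change (460 and 530 nm emission, 405 nm excitation) following 1.5 hr substrate loading at room temperature. Beforehand, ME-180 NFkB-bla reporter cells were treated with compounds for 5 hr at 37 C.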

[13] = qHTS assay to identify small molecule agonists of the NFkB signaling pathway - cell viability counter screen (AID 1159515; calls by dose curve; also: series mostly up to about 61 µM; nearly all actives have a fitted effect of over 55% in size)
Method in brief: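 Tox21 library compounds were tested for cytotoxicity against NFkB-bla ME-180 cells during a 5 hr exposure at 37 C. CellTiter-Glo luminescence served as the viability read-out.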

[14] = qHTS assay to identify small molecule agonists of the endoplasmic reticulum stress response signaling pathway (AID 1159516; active = well fitted activation curve with a large enough effect in the signal ratio in the repeat runs, not every such curve was filed as active; the % refers to the signal ratio)
Method in brief: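 Fluorescence at 460 and 530 nm (405 nm excitation) reports beta-lactamase from an ER stress response element in HeLa cells treated 5 hr at 37 C.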

[15] = qHTS assay to identify small molecule agonists of the endoplasmic reticulum stress response signaling pathway - cell viability counter screen (AID 1159517; calls by dose curve)
Method in brief: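 Cpd-treated ESRE-bla HeLa (5 hr, 37 C) → LiveBLAzer 2 hr RT → CellTiter-Glo 30 min RT → luminescence.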

[16] = molecular target: Nuclear receptor ROR-gamma (Homo sapiens) (UniProt P51449); experiment: qHTS assay to identify small molecule antagonists of the retinoid-related orphan receptor gamma (ROR-gamma) signaling pathway (AID 1159521; also: nearly all actives have a fitted effect of over 50% in size; also: potency is read from the fitted curve at half-maximal effect)
Method in brief: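 Readout: ONE-Glo luciferase luminescence, 30 min at room temperature. System: Tet-on RORγ CHO, RORE-LUC. Sequence: compound 2 h, doxycycline 1 uM final, 16 h at 37 C.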

[17] = qHTS assay to identify small molecule agonists of the AP-1 signaling pathway - cell viability counter screen (AID 1159525; calls by dose curve; also: nearly all actives have a fitted effect of over 55% in size; also: potency is read from the fitted curve at half-maximal effect)
Method in brief: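 Each titration point was normalised to DMSO and tetra n-octyl ammonium bromide controls. The read was Cell Titer Glo luminescence after 30 min at RT, following 5 h compound exposure of ME-180 AP-1-bla cells at 37 °C.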

[18] = qHTS assay to identify small molecule agonists of the AP-1 signaling pathway (AID 1159526; calls by dose curve)
[19] = molecular target: Peroxisome proliferator-activated receptor delta (Homo sapiens) (UniProt Q03181); experiment: qHTS assay to identify small molecule antagonists of the peroxisome proliferator-activated receptor delta (PPARd) signaling pathway (AID 743215; active = well fitted inhibition curve with a large enough effect in the signal ratio in the repeat runs, not every such curve was filed as active; the % refers to the signal ratio;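 also: cells stimulated with agonist L165041 at 300 nM final during compound exposure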; also: potency is read from the fitted curve at half-maximal effect)
Method in brief: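 Here, a reporter line (HEK293H, beta-lactamase under a UAS) measures PPARd signaling. Compounds are tested against agonist L165041 at 300 nM final concentration over 17 h at 37 C, with fluorescence read after substrate.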

[20] = qHTS assay to identify small molecule antagonists of the retinoid-related orphan receptor gamma (ROR-gamma) signaling pathway - cell viability counter screen (AID 1159520); also: nearly all actives have a fitted effect of over 50% in size; also: potency is read from the fitted curve at half-maximal effect
Method in brief: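 Tet-on ROR gamma CHO cells (1,000/well) were plated 4 hr, given compounds in DMSO for 2 hr at 37 C, then induced with 1 uM final doxycycline for 16 hr. Viability was read as ATP by CellTiter-Glo luminescence after 30 min.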

O=C(/C=C/C=C/c1ccc2c(c1)OCO2)N1CCCCC1
Potency [1]: inactive
outcome [2]: inactive
Potency [3]: inactive
Potency [4]: inactive and 54.9 µM (active)
Potency [5]: inactive
outcome [6]: inactive
Potency [7]: inactive
outcome [8]: inactive
outcome [9]: inactive
Potency [10]: inactive
Potency [11]: inactive
outcome [12]: inactive
Potency [13]: inactive
Potency [14]: inactive
Potency [15]: inactive
Potency [16]: inactive
Potency [17]: inactive
outcome [18]: inactive

COc1cccc2c1C(=O)c1c(O)c3c(c(O)c1C2=O)C[C@@](O)(C(=O)CO)C[C@@H]3O[C@H]1C[C@H](N)[C@H](O)[C@H](C)O1
Potency [1]: inactive
Potency [3]: inactive
Potency [19]: 1.55 µM (active) and 2.98 µM (active)
Potency [5]: inactive
Potency [10]: inactive
Potency [11]: inactive
outcome [12]: inactive
Potency [13]: inactive
Potency [15]: inactive
Potency [20]: inactive and 26.6 µM (active)
Potency [16]: inactive
Potency [17]: inactive
outcome [18]: inactive

CCCCCCCCCC(=O)OC
outcome [2]: inactive
Potency [3]: inactive
Potency [19]: inactive
Potency [4]: inactive
Potency [5]: inactive
outcome [6]: inactive
Potency [10]: inactive
Potency [11]: inactive
outcome [12]: inactive
Potency [14]: inactive
Potency [15]: inactive
Potency [20]: inactive
Potency [16]: inactive
Potency [17]: inactive
outcome [18]: inactive

CCC(C)(O)CCCC(C)C (stereo unspecified)
Potency [1]: inactive
outcome [2]: inactive
Potency [3]: inactive
Potency [19]: inactive
Potency [4]: inactive
Potency [5]: inactive
outcome [6]: inactive
Potency [10]: inactive
Potency [11]: inactive
outcome [12]: inactive
Potency [14]: inactive
Potency [15]: inactive
Potency [20]: inactive
Potency [17]: inactive
outcome [18]: inactive

Cc1cc2nc3c(=O)[nH]c(=O)nc-3n(C[C@H](O)[C@H](O)[C@H](O)CO)c2cc1C
Potency [1]: inactive
outcome [2]: inactive
Potency [3]: inactive
Potency [19]: inactive
Potency [4]: inactive
Potency [5]: inactive
outcome [6]: inactive
Potency [10]: inactive
Potency [11]: inactive
outcome [12]: inactive
Potency [14]: inactive
Potency [15]: inactive
Potency [20]: inactive
Potency [16]: inactive
outcome [18]: inactive

c1ccc(Nc2ccccc2)cc1
outcome [2]: inactive
Potency [3]: inactive
Potency [19]: inactive
Potency [5]: inactive
Potency [7]: inactive
outcome [8]: inactive
outcome [9]: inactive
Potency [10]: inactive
Potency [11]: inactive
outcome [12]: inactive
Potency [14]: inactive
Potency [15]: inactive
Potency [20]: 54.4 µM (active) and inactive
Potency [16]: 13.7 µM (active) and inactive
Potency [17]: inactive

C#C[C@]1(O)CC[C@H]2[C@@H]3CCC4=Cc5oncc5C[C@]4(C)[C@H]3CC[C@@]21C
Potency [3]: inactive
Potency [10]: 54.9 µM (active) and inactive
Potency [11]: inactive
outcome [12]: inactive
Potency [14]: inactive
Potency [15]: inactive
Potency [20]: inactive
Potency [16]: 17.2 µM (active) and 16.8 µM (active)
Potency [17]: 54.9 µM (active) and inactive
outcome [18]: inactive

COC(=O)c1ccccc1
Potency [1]: inactive
outcome [2]: inactive
Potency [3]: inactive
Potency [19]: inactive
Potency [5]: inactive
outcome [8]: inactive
outcome [9]: inactive
Potency [10]: inactive
Potency [11]: inactive
outcome [12]: inactive
Potency [14]: inactive
Potency [15]: inactive
Potency [16]: inactive
outcome [18]: inactive

CC(C)OB(OC(C)C)OC(C)C
Potency [1]: inactive
Potency [3]: inactive
Potency [4]: inactive
Potency [5]: inactive
outcome [6]: inactive
Potency [7]: inactive
outcome [8]: inactive
outcome [9]: inactive
Potency [10]: inactive
Potency [11]: inactive
outcome [12]: inactive
Potency [14]: inactive
Potency [15]: inactive
Potency [20]: inactive
Potency [16]: inactive
outcome [18]: inactive

CCCCOCCOCCOCCO
Potency [1]: inactive
outcome [2]: inactive
Potency [3]: inactive
Potency [19]: inactive
Potency [5]: inactive
Potency [7]: inactive
outcome [8]: inactive
outcome [9]: inactive
Potency [10]: inactive
Potency [11]: inactive
outcome [12]: inactive
Potency [14]: inactive
Potency [16]: inactive
Potency [17]: inactive
outcome [18]: inactive

Nc1ccc(Nc2ccccc2)cc1
Potency [1]: inactive
Potency [3]: inactive
Potency [5]: inactive
Potency [10]: inactive
Potency [11]: inactive
outcome [12]: inactive
Potency [14]: inactive
Potency [15]: inactive
Potency [16]: inactive and 27.3 µM (active)
Potency [17]: inactive

OC1CCCCCCCCCCC1
Potency [1]: inactive
outcome [2]: inactive
Potency [3]: inactive
Potency [19]: inactive
Potency [5]: inactive
Potency [7]: inactive
Potency [10]: inactive
Potency [11]: inactive
outcome [12]: inactive
Potency [15]: inactive
Potency [16]: inactive
Potency [17]: inactive

C=C(C)C1CC=C(C)CC1 (stereo unspecified)
Potency [1]: inactive
Potency [3]: inactive
Potency [5]: inactive
Potency [7]: inactive
Potency [10]: inactive
Potency [11]: inactive
Potency [13]: inactive
Potency [14]: inactive
Potency [15]: inactive
Potency [17]: inactive
outcome [18]: inactive

OCCO
Potency [1]: inactive
outcome [2]: inactive
Potency [3]: inactive
Potency [19]: inactive
Potency [4]: inactive
Potency [5]: inactive
outcome [6]: inactive
Potency [7]: inactive
outcome [8]: inactive
outcome [9]: inactive
Potency [10]: inactive
Potency [11]: inactive
outcome [12]: inactive
Potency [14]: inactive
Potency [15]: inactive
Potency [17]: inactive
outcome [18]: inactive
